A selection: hits, their analogues and other compounds. The true share with any hit is near 12%.
G9a inh: inhibitors of human histone lysine methyltransferase G9a. Q96KQ7. G9a H3K9 monomethylation, AlphaScreen, 2 h. Potency, µM (highest dose often 102 µM), most hits filed as inhibitors. 8.8% of 350,000 active; also: nearly all actives have a fitted effect of over 75% in size
Target sequence (Q96KQ7 913-1193 limits assumed): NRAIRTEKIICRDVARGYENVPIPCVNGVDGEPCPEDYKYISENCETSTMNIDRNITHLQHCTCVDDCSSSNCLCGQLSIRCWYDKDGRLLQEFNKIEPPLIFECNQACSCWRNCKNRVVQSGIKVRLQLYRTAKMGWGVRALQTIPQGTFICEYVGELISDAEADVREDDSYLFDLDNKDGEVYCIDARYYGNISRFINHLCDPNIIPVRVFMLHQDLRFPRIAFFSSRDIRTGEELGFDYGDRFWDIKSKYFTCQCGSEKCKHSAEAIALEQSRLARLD
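Methyltransferase reactions run at room temperature for 2 h (20 nM enzyme, 500 nM biotin-H3K9 peptide, 20 uM SAM) after a 15 min compound preincubation; product detected by AlphaScreen beads and anti-H3K9me1 antibody.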
PLK1 PBD inh: inhibitors of human PLK1 polo-box domain binding; P53350; Plk1 PBD binding of FITC phosphopeptide, fluorescence polarization; Potency, µM, actives largely listed as inhibitors; 2.8% of 360,000 active; also: series mostly up to about 57 µM; nearly all actives have a fitted effect of over 65% in size
BAZ2B block: BAZ2B (human) inhibition; Q9UIF8; Potency, µM (doses to about 114 µM), hits mostly inhibitors; AlphaScreen BAZ2B-H3K14Ac peptide displacement; 4.4% of 360,000 active; also: nearly all actives have a fitted effect of over 60% in size
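AlphaScreen displacement of biotin-H3(5-23)K14Ac peptide (50 nM final) from BAZ2B (50 nM final) in PBS pH 7.4, 0.01% Tween-20; complex preformed 30 min RT, then compounds (top 110 uM) 30 min RT, beads 20 min dark.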
HP1b chromo inh: blocks HP1-beta chromodomain binding to methylated histone tails; AlphaScreen HP1-beta / biotin-H3K9me3 peptide binding; P83916; AID 540317; 0.56% of 390,000 active; Potency, µM (doses to about 114 µM), actives largely listed as inhibitors; also: nearly all actives have a fitted effect of over 70% in size
Target sequence (P83916 whole entry, looked up): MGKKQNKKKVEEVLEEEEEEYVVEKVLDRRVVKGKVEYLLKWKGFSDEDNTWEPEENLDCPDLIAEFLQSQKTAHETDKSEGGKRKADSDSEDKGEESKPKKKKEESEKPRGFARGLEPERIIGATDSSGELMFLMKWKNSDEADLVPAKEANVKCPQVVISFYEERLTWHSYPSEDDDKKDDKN
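AlphaScreen: HP1-beta (50 nM) preformed 30 min with biotin-H3(1-18)K9me3 peptide (50 nM) in PBS pH 7.4, 0.01% Tween-20. Compound added for 30 min at RT, then streptavidin donor/nickel chelate acceptor beads (10 ug/mL) for 30 min.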
JMJD2A Tudor inh: JMJD2A Tudor domain (human) inhibition; O75164; AlphaScreen JMJD2A-Tudor / H3K4me3 peptide binding; Potency, µM (series often up to 114 µM), hits mostly inhibitors; 4.4% of 390,000 active; AID 504339; also: nearly all actives have a fitted effect of over 50% in size
Sfp inh: blocks B. subtilis Sfp PPTase activity; 3.5% of 310,000 active; Q9F4F7; Potency, µM, most hits filed as inhibitors; Biochemical Sfp PPTase activity, qHTS;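 also: the enzyme is Sfp with the accession as filed and its product quenches rhodamine fluorescence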
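After 15 min at room temperature with compound, 15 nM Sfp received 5 uM rhodamine-CoA plus 12.5 uM BHQ-2-ybbR (50 mM Hepes pH 7.6, 10 mM MgCl2). Rate came from the fluorescence difference over 30 min, ex 525/em 598 nm.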
Hits are given with their value; - = inactive; ? = inconclusive; . = no result shown; [ ] = dose if it differs, or a comment. Calls follow the shape of the dose curve; as a rule, active = well fitted curve in the direction sought with a large enough effect; inconclusive = small, poorly fitted or top-dose-only effect, or another doubt; inactive = no such curve, though single readings can be large; an effect the other way counts as inactive or inconclusive.

SMILES	G9a inh	PLK1 PBD inh	BAZ2B block	HP1b chromo inh	JMJD2A Tudor inh	Sfp inh
CCc1cc(-c2n[nH]c(C)c2-c2nc3ccccc3n2C)c(O)c(CN2CCN(C)CC2)c1O	45µM	-	?	-	?	-
COc1ccc(C2N(c3cc(C)on3)C(=O)C3CCCN32)cc1OC (stereo not given)	?	-	?	-	20µM	-
Cc1ccn2c(Nc3ccccc3)c(-c3c[nH]c4ccccc34)nc2c1	8.91µM	.	10µM	?	22.4µM	.
CCOC(=O)c1ccccc1NC(=O)CSc1nccn1C	-	-	-	-	-	-
CCOc1cc(S(=O)(=O)N2CCOCC2)ccc1F	-	-	-	-	-	-
Cc1cc(C)cc(NC(=O)C2CCC(CNC(=O)[C@@H]3Cc4ccccc4CN3)CC2)c1 (stereo not given in full)	-	-	-	-	-	-
C=CCC1(c2ccccc2)Oc2ccccc2-c2nc3cc(Cl)c(Cl)cc3nc21 (stereo not given)	.	.	.	.	.	-
CCCC[C@@H]1CNC(=O)C(=O)N1CCCC	.	-	.	.	.	.
O=C(Nc1cc(S(=O)(=O)N2CCOCC2)ccc1N1CCCCC1)c1cc(-c2ccccn2)nc2ccccc12	2.8µM	4.2µM	-	?	79µM	13µM
COC(=O)CSc1ncnc2c1sc1nc(-c3ccco3)c3c(c12)CC(C)(C)OC3	?	.	50.1µM	.	.	11.2µM
CC(=O)Oc1ccc(C(=O)[C@H]2[C@H]3C(=O)N(c4ccc5ccccc5c4)C(=O)[C@H]3[C@@H]3C=CC=NN32)cc1	?	-	-	-	-	-
COc1ccc2c(c1)c1nnc(SCCN3CCOCC3)nc1n2C	.	.	.	-	-	.
O=C(NCCSc1c[nH]c2ccccc12)c1ccco1	70.8µM	-	-	-	-	-
COc1ccc(N2CCN(C(=O)COC(=O)CNC(=O)c3ccc(Cl)cc3Cl)CC2)cc1	44.7µM	-	-	-	-	.
CCOC(=O)c1c(C)n(C)c2ccc(OC)c(NC(=O)c3cccs3)c12	-	29.9µM	-	-	?	-
Cc1ccc(NC(=O)c2oc3ccccc3c2NC(=O)C2CCCCC2)cc1	-	.	-	-	79µM	.
O=C(NCCN1CCOCC1)c1c(Cl)cccc1Cl	-[0.501 µM]	-	-	-	-	-
O=C(c1cc(-c2ccncc2)nc2ccccc12)N1CCCC(C(F)(F)F)C1 (stereo not given)	.	-	.	.	.	.
CCn1c(SCC(=O)Nc2oc(-c3ccccc3)c(-c3ccccc3)c2C#N)nnc1-c1ccco1	?	-	-	-	?	-
CCCCc1cc(=O)oc2cc(OCC(=O)Nc3cccnc3)c(Cl)cc12	-	-	-	-	-	-
COc1ccc(OC(=O)c2ccc(OC)c(S(=O)(=O)N3CCOCC3)c2)cc1	?	-	-	-	-	-
COc1ccc(Cl)cc1NC(=S)NNC(=O)c1cccnc1	25µM	-	-	-	-	-
CC(C)[C@H](NC(=O)c1ccccc1)C(=O)OCc1nnc(-c2ccccc2)o1	-	27µM	.	?	22µM	-
Cc1ccccc1OCCOC(=O)c1c(-c2ccccc2)noc1C	-	-	-	-	-	-
CCOC(=O)c1cn2ccc(C)cc2n1	-[0.501 µM]	26.7µM	-	-	?	-
SMILES	G9a inh	PLK1 PBD inh	BAZ2B block	HP1b chromo inh	JMJD2A Tudor inh	Sfp inh
Clc1ccc(/C=N/c2c(-c3ccc(Cl)cc3)nc3n2CCS3)cc1	35.5µM	-	?	-	?	-
CC(=O)NCCNc1ncncc1-c1ccccc1CN(C)C	-[0.501 µM]	.	.	.	.	-
O=S(=O)(c1ccc2c(c1)OCCO2)N1CCN(S(=O)(=O)c2ccc(Cl)cc2F)CC1	.	.	.	.	-	.
Cc1cccc(/C=C2\CCC(=C3SCCCS3)C2=O)c1	50.1µM	-	10µM	15.8µM	44.7µM	-
Cn1nnnc1SCCNCc1cccc2ccccc12	50µM	-	-	-	-	-
CC1(C)CCC[C@]2(C)[C@H]3Cc4cc(O)ccc4O[C@]3(C)CC[C@@H]12	.	-	.	-	?	.
CCOc1ccc(C(C(=O)NCC2CCCO2)N(Cc2cccnc2)C(=O)c2snc(C(N)=O)c2N)cc1 (stereo not given)	-	-	-	-	-	-
CN(C)c1ccc(-c2ccc3c(=O)c4ccccc4n(C)c3c2)cn1	?	-	?	-	?	-
O=C(CSc1n[nH]c(-c2ccccc2)n1)N1CCOCC1	-	-	?	-	-	-
COC(=O)c1cc(=O)nc2sc(-c3ccc(F)cc3)nn12	4µM	6.7µM	-	?	-	22µM
O=C1C2C3c4ccccc4C(c4ccccc43)C2C(=O)N1Cc1ccco1 (stereo not given)	?	-	-	-	-	44.7µM
Cn1c(=O)c2ncn(CC(=O)NCCOc3ccc(C(C)(C)C)cc3)c2n(C)c1=O	40µM	-	-	-	-	-
CC(=O)c1ccc(NC(=S)NNC(=O)c2ccccc2[N+](=O)[O-])cc1	?	?	50.1µM	-	-	-
Cn1c(=O)c2cc(S(=O)(=O)NC(Cc3ccccc3)C(=O)NCc3ccco3)ccc2n(C)c1=O (stereo not given)	63.1µM	-	-	-	-	-
O=C(OCc1ccccc1)c1ccccc1	-[12.7 µM]	-	.	-	-	-
COc1cccc(-c2nc(SC)nc3sc(C(=O)NC(C)(C)C)c(N)c23)c1	.	.	.	-	-	.
O=C(NCC(c1ccc(F)cc1)N1CCOCC1)c1cccnc1Sc1ccccc1 (stereo not given)	-	-	-	-	-	.
COc1ccc([N+](=O)[O-])cc1NC1CCN(C(=O)c2cccs2)CC1	-	-	-	-	-	-
Cn1cnnc1SCc1ccccc1	1.26µM	-	-	-	-	-
Cc1cc(=O)[nH]c(N=N/C(=N/Nc2ccc(O)cc2)c2ccccc2)n1	0.56µM	-	10µM	?	56µM	-
COc1ccc(CCNc2oc(COc3ccccc3F)nc2C#N)cc1	35µM	-	?	-	-	-
CNc1nc(NN)nc(Nc2ccccc2)n1	-[0.501 µM]	-	28.2µM	-	25.1µM	-
CS(=O)(=O)c1ncc(Cl)c(C(=O)N2CCN(c3cccc(Cl)c3)CC2)n1	13µM	.	?	-	-	.
COc1ccc(-c2ccc(/C=N/N3C(=O)C4C5C=CC(C6CC56)C4C3=O)o2)c([N+](=O)[O-])c1 (stereo not given)	?	-	?	-	?	-
CCC1CCC(c2nnc(-c3ccc([N+](=O)[O-])cc3)o2)CC1 (stereo not given)	10µM	-	?	-	-	-
